From PubChem BioAssay (NCATS)
Inconclusive results are not listed. Entries that show only a call come without a potency. Active and inactive are the calls of the source. Calls follow the shape of the dose curve; as a rule, active = well fitted curve in the direction sought with a large enough effect; inconclusive = small, poorly fitted or top-dose-only effect, or another doubt; inactive = no such curve, though single readings can be large; an effect the other way counts as inactive or inconclusive.

tested on: Zika virus NS2B-NS3 protease (unlinked); assay: Optimization of GU AMC qHTS for Zika virus inhibitors: Unlinked NS2B-NS3 protease assay (AID 1347151); details: recombinant ZIKV NS2B-NS3 protease, fluorogenic AMC substrate; series mostly up to 52.5 µM; also: nearly all actives have a fitted effect of over 80% in size
Outline: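 In this qHTS, compounds acted on 25 nM unlinked Zika NS2B–NS3 in pH 8.0 Tris/Tween buffer. Cleavage of an AMC peptide ran 15 min at room temperature, to about 20% conversion.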

Structure (SMILES)	Potency
C[N+]1(C)CCC(OC(=O)C(c2ccccc2)c2ccccc2)CC1	inactive
O=C(c1ccc(OCCCc2cnc[nH]2)cc1)C1CC1	inactive
CNC(=O)[C@H]1O[C@@H](n2cnc3c(NCc4cccc(I)c4)ncnc32)[C@H](O)[C@@H]1O	inactive
Nc1nc(Nc2ccccc2)nc2c1ncn2[C@@H]1O[C@H](CO)[C@@H](O)[C@H]1O	inactive
Nc1nc(Cl)nc2c1ncn2[C@@H]1O[C@H](CO)[C@@H](O)[C@H]1O	inactive
CNC(=O)[C@H]1O[C@@H](n2cnc3c(NCc4ccc(N)cc4)ncnc32)[C@H](O)[C@@H]1O	inactive
CCCCC#Cc1nc(NC)c2ncn([C@@H]3O[C@H](CO)[C@@H](O)[C@H]3O)c2n1	inactive
O=c1[nH]c2cc([N+](=O)[O-])c([N+](=O)[O-])cc2[nH]c1=O	inactive
CSc1nc(N)c2ncn([C@@H]3O[C@H](COP(=O)(O)OP(=O)(O)OP(=O)(O)O)[C@@H](O)[C@H]3O)c2n1	inactive
Cc1cc(NC(=O)Nc2ccc3c(ccn3C)c2)sn1	inactive
OCC1O[C@H]([S-])[C@H](O)[C@@H](O)[C@@H]1O.[Au+] (stereo partly drawn)	inactive
Fc1ccc2[nH]c(CN3CCN(c4ccccn4)CC3)cc2c1	inactive
CC(C)CC(NP(=O)(O)O[C@@H]1O[C@@H](C)[C@H](O)[C@@H](O)[C@H]1O)C(=O)NC(Cc1c[nH]c2ccccc12)C(=O)O (stereo partly drawn)	inactive
CCC1C(=O)OCC1Cc1cncn1C (stereo not drawn)	inactive
Nc1nc(SCc2ccc([N+](=O)[O-])cc2)c2ncn([C@@H]3O[C@H](CO)[C@@H](O)[C@H]3O)c2n1	inactive

tested on: Zika virus NS2B-NS3 protease; assay: Primary screen GU AMC qHTS for Zika virus inhibitors (AID 1347154); details: Zika NS2B-NS3 unlinked protease, AMC fluorogenic substrate; series mostly up to 54.1 µM; also: nearly all actives have a fitted effect of over 70% in size
Outline: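 Fluorogenic AMC-substrate cleavage by noncovalent NS2B-NS3 protease complex (25 nM, pH 8.0 Tris buffer with Tween 20) followed for 15 minutes at room temperature (~20% conversion). Percent inhibition from ex340/em450 signal change, fitted by 4-parameter Hill equation.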

Structure (SMILES)	Potency
Nc1ncnc2c1ncn2[C@@H]1O[C@H](COP(=O)(O)OP(=O)(O)OP(=O)(O)OP(=O)(O)OC[C@@H]2O[C@H](n3cnc4c(N)ncnc43)[C@@H](O)[C@H]2O)[C@@H](O)[C@H]1O	inactive
CC1(C)C[C@@H]1C(=O)N/C(=C\CCCCSC[C@H](N)C(=O)O)C(=O)O	inactive
CC(N)C(=O)OC(C)(C)Cc1ccc(Cl)cc1 (stereo not drawn)	inactive
CCCCCCOc1ccccc1C(N)=O	inactive
O=C(CCN1CCN(CCO)CC1)N1c2ccccc2Sc2ccc(C(F)(F)F)cc21	inactive
Nc1ncnc2c1ncn2[C@@H]1O[C@H](COP(=O)(O)CP(=O)(O)OP(=O)(O)O)[C@@H](O)[C@H]1O	inactive
Clc1ccc(N2CCN(Cc3c[nH]c4ncccc34)CC2)cc1	inactive
C[N+]1(C)[C@@H]2CC(OC(=O)[C@H](CO)c3ccccc3)C[C@H]1[C@@H]1O[C@@H]12 (stereo partly drawn)	inactive
CNc1ncnc2c1ncn2[C@@H]1O[C@H](CO)[C@@H](O)[C@H]1O	inactive
CCCC(=O)OC[C@@H](OC(=O)CCC)[C@@H](OC(=O)CCC)[C@H](Cn1c2nc(=O)[nH]c(=O)c-2nc2cc(C)c(C)cc21)OC(=O)CCC	inactive
OC[C@H]1O[C@@H](n2cnc3c(NC4CCCC4)ncnc32)[C@H](O)[C@@H]1O	inactive
CSc1ccccc1N1CCN(CCCCCC(=O)NC2CCCc3ccccc32)CC1 (stereo not drawn)	inactive
C[N+]1(C)CCC(OC(=O)C(c2ccccc2)c2ccccc2)CC1	inactive
CNC(=O)[C@H]1O[C@@H](n2cnc3c(NCc4cccc(I)c4)ncnc32)[C@H](O)[C@@H]1O	inactive
Nc1nc(Cl)nc2c1ncn2[C@@H]1O[C@H](CO)[C@@H](O)[C@H]1O	inactive
CNC(=O)[C@H]1O[C@@H](n2cnc3c(NCc4ccc(N)cc4)ncnc32)[C@H](O)[C@@H]1O	inactive
O=c1[nH]c2cc([N+](=O)[O-])c([N+](=O)[O-])cc2[nH]c1=O	inactive
CSc1nc(N)c2ncn([C@@H]3O[C@H](COP(=O)(O)OP(=O)(O)OP(=O)(O)O)[C@@H](O)[C@H]3O)c2n1	inactive
Cc1cc(NC(=O)Nc2ccc3c(ccn3C)c2)sn1	inactive
CC1(C)S[C@@H]2[C@H](NC(=O)[C@H](N)c3ccccc3)C(=O)N2[C@H]1C(=O)O	inactive
CCC1C(=O)OCC1Cc1cncn1C (stereo not drawn)	inactive
CN1CCC[C@H]1c1cccnc1	inactive
Nc1nc(SCc2ccc([N+](=O)[O-])cc2)c2ncn([C@@H]3O[C@H](CO)[C@@H](O)[C@H]3O)c2n1	inactive
